Source: PubChem BioAssay AID623992 (NMMLSC, 2012)
Results with a measured potency or affinity are listed apart. Active and inactive are the calls of the source.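 The calls were made as follows: active = compounds whose fitted half-maximal effective concentration for blocking dye efflux is below 100 µM; inactive = the rest.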

What follows are molecules tested against Benomyl/methotrexate resistance protein (Candida albicans) (UniProt P28873) (assay: Candida albicans Mdr1 pump blockade titration – singleplex, Cherry Pick2 set, dose response (AID 623992)). Settings: S. cerevisiae AD/CaMDR1, Nile Red efflux, flow cytometry; series mostly up to 100 µM; efflux inhibition response: at the top concentration.
Chain of Benomyl/methotrexate resistance protein (Candida albicans) (P28873 whole entry, looked up): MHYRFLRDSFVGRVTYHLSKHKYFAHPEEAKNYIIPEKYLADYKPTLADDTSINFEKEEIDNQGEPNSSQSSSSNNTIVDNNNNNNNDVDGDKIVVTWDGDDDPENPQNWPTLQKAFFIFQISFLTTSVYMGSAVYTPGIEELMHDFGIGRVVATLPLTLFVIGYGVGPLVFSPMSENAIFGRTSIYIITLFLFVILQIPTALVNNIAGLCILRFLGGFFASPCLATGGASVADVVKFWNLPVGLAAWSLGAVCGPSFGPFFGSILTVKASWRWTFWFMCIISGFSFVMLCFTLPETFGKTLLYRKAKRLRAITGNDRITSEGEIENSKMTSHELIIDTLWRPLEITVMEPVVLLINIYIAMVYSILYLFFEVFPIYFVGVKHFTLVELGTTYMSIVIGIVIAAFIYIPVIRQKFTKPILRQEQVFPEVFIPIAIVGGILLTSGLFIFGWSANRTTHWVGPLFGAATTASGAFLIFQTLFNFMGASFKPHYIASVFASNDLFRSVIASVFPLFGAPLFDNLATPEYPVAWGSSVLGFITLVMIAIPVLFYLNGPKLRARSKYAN
With `Cc1ccc(O)c(C(=O)c2cnc3c(c2)CN(CCC(C)C)C(=O)N3)c1` the outcome was “inactive”.
With `CCCCCc1cc(=O)oc2c(C(CCN3CCCC(C)C3)c3ccc(N(C)C)cc3)c(OC)cc(OC)c12` (stereo not given) the “efflux inhibition response” value was -1.98% (inactive).
For `CCc1ccc(C2=NN(c3ccc(S(N)(=O)=O)cc3)C(c3ccc(F)cc3)C2)cc1` (stereo not given), the “efflux inhibition response” value was -1.79% (inactive).
With `CCC(Cc1ccccc1)OC(=O)c1ccccc1C(=O)O` (stereo not given) the “efflux inhibition response” value was -0.8% (inactive).
In the case of `NC1=NC[C@H](Cc2ccc(O)cc2)N1CCc1cc(C(F)(F)F)cc(C(F)(F)F)c1`, the “efflux inhibition response” value is reported as -0.65% (inactive).
With `CC(C)C(=O)N1CCN(c2ccccc2NC(=O)c2ccc3c(c2)OCCO3)CC1` the “efflux inhibition response” value was 0.84% (inactive).
For `COc1cc(OC)c2ccc(=O)oc2c1C(CCN1CCCCC1)c1ccc(N(C)C)cc1` (stereo not given), the “efflux inhibition response” value was -0.63% (inactive).
For `CC(C)C(=O)N1CCC2(CC1)Oc1ccc(F)cc1C(=O)C21CC(c2ccccc2)=NO1` (stereo not given), the “efflux inhibition response” value was 132% (inactive).
In the case of `COc1cccc(-c2sc3ccc(OC)cc3c2-c2ccc(OCCN3CCOCC3)cc2)c1`, the “efflux inhibition response” value is reported as 156% (inactive).
In the case of `O=C(C[n+]1cc(-c2ccc(Cl)cc2)n2c1CCC2)N1c2ccccc2Sc2ccccc21`, the “efflux inhibition response” value is reported as -1.78% (inactive).
For `COc1ccc(C(=O)OCCc2ccc(O)cc2)cc1`, the “efflux inhibition response” value was 0.09% (inactive).
`COc1ccc2nc(NC(=O)c3cccs3)sc2c1` was tested, and the “efflux inhibition response” value was -1.21% (inactive).
`CN1Cc2cc(C(=O)c3ccccc3O)cnc2NC1=O` was tested, and the “efflux inhibition response” value was -1.55% (inactive).
In the case of `CCCCN1Cc2cc(C(=O)c3cc(F)ccc3O)cnc2NC1=O`, the outcome is reported as “inactive”.
For `O=C(Nc1ccccc1)C1=C[C@@H](c2ccc(Br)cc2)C[C@@H](OCCCCO)O1`, the “efflux inhibition response” value was -1.31% (inactive).
For `Cc1ccc(C)c(N2CCN(C(=O)C3CCCN(c4ncnc5c4nc4n5CCCCC4)C3)CC2)c1` (stereo not given), the “efflux inhibition response” value was -0.53% (inactive).
For `COc1ccc(C(=O)NC2CC(C)(C)Cc3c2cnn3-c2ccccc2)c(OC)c1` (stereo not given), the “efflux inhibition response” value was -0.62% (inactive).
For `COc1ccc(-c2sc3ccccc3c2-c2ccc(OCCN(C)C)cc2)cc1`, the “efflux inhibition response” value was 186% (inactive).
For `CC(C)C(=O)N1CCC2(CC1)Oc1ccc(F)cc1C(=O)C21CC(c2ccc(Cl)cc2)=NO1` (stereo not given), the “efflux inhibition response” value was 133% (inactive).
In the case of `Nc1ccc(C(=O)OCCc2ccccc2)cc1`, the “efflux inhibition response” value is reported as -1.83% (inactive).
For `OCCN1CCN(CC/C=C2/c3ccccc3Sc3ccc(C(F)(F)F)cc32)CC1`, the “efflux inhibition response” value was 0.63% (inactive).
For `CCOc1cccc2sc(NC(=O)c3ccc(Br)s3)nc12`, the “efflux inhibition response” value was -0.82% (inactive).
In the case of `Cc1ccc(-c2c[n+](CC(=O)N3c4ccccc4Sc4ccccc43)c3n2CCC3)cc1`, the “efflux inhibition response” value is reported as -1.07% (inactive).
For `O=C(c1ccoc1)N1CCC2(CC1)Oc1ccc(F)cc1C(=O)C21CC(c2ccccc2)=NO1` (stereo not given), the “efflux inhibition response” value was 105% (inactive).
With `N#CC(C(=O)NCc1ccccc1)c1nc2ccccc2nc1N1CCCC1` (stereo not given) the “efflux inhibition response” value was -0.29% (inactive).
With `Cc1ccc(O)c(C(=O)c2cnc3c(c2)CN(C)C(=O)N3)c1` the “efflux inhibition response” value was 0.89% (inactive).
With `O=C1C(Cc2ccccc2)Nc2ncnc(N3CCN(c4ccccc4)CC3)c2N1Cc1ccccc1` (stereo not given) the “efflux inhibition response” value was 5.68% (inactive).
With `O=C(Nc1ccccc1)C1=C[C@H](c2ccccc2)C[C@H](OCCCCO)O1` the “efflux inhibition response” value was 0.64% (inactive).
With `NC1=NC[C@H](Cc2ccccc2)N1CCCCC1CCCCC1` the “efflux inhibition response” value was -0.87% (inactive).
`O=C(c1ccc2c(c1)OCO2)N1CCC2(CC1)Oc1ccc(F)cc1C(=O)C21CC(c2ccc(Cl)cc2)=NO1` (stereo not given) was tested, and the “efflux inhibition response” value was 30.5% (inactive).
